High-throughput results deposited in PubChem by The Scripps Research Institute Molecular Screening Center.
TTR transcr act: TTR transcription activation, primary screen; SH-SY5Y TTR promoter Gaussia luciferase, luminescence; 100% = recombinant luciferase protein wells; activation, % at 16.7 µM; actives 1.3% (n = 92,000); AID 1117267;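 active = activation above the mean of all tested compounds plus 3 SD, cut at about 9.5% in these data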;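 also: cells exposed to compounds for one day before reading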
TTR inh HuH7: decreases TTR transcription in HuH7 cells in activator counter-screen; shares compounds with TTR transcr act; HuH7 TTR promoter-Gaussia luciferase reporter, luminescence; inhibition, % at 16.7 µM; actives 4% (n = 1,100); AID 1117279;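 active = average inhibition above the solvent-only control wells' mean plus 3 SD, cut at about 15% in these data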;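 also: inhibitors lower well luminescence so higher value means more inhibition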
TTR up confirm: confirmation of human transthyretin transcription activators; SHSY5Y TTR promoter Gaussia luciferase, luminescence; 100% = purified Lucia enzyme wells, no cells; shares compounds with TTR transcr act; AID 1117280; activation, % at 16.7 µM; 1,100 tested, under 10 active;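 active = mean activation above a set limit taken from the earlier primary screen, cut at about 11% in these data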
Large screens that a line does not name were inactive (follow-up assays come after a bar, where shown). The sample as a whole holds a higher share of hits than the screen did.

Cc1ccc(-c2nnc(NC(=O)COc3ccc(F)cc3Cl)o2)cc1C	none
O=C(NCC(c1ccccc1)c1ccccc1)[C@H](Cc1c[nH]c2ccccc12)NC1(C(=O)NC2CCCCC2)CCCCCC1	none
COc1cccc(NC(=O)COC(=O)c2c3c(nc4ccccc24)CCC(C)C3)c1 (stereo not drawn)	TTR transcr act 11 | TTR inh HuH7 inactive | TTR up confirm inactive
Cc1ccc(CN2CCCCC(NC(=O)c3ccc(COc4ccccc4)cc3)C2=O)cc1 (stereo not drawn)	none
C[C@@H]1CN([C@H](C)CO)C(=O)c2cc(NS(=O)(=O)c3ccccc3)ccc2O[C@@H](C)CCCCO[C@@H]1CN(C)Cc1ccc(Cl)c(Cl)c1	none
CCOC(=O)c1c(-c2ccccc2)csc1NC(=O)C(C)NCCCN1CCOCC1 (stereo not drawn)	TTR transcr act 13.5 | TTR inh HuH7 inactive | TTR up confirm inactive
Cc1cc(C)n2nc(-c3cccc(Br)c3)cc2n1	none
Cc1ccc(S(=O)(=O)N2CC[C@@]3(Cc4ccccc4)Cc4ccccc4C[C@@H]23)cc1	none
CCOc1ccc(-n2c(=O)cc(N3CCN(c4ccc(F)cc4)CC3)[nH]c2=O)cc1	none
COc1ccc(CCn2c(C)nc3ccccc3c2=O)cc1OC	none
COC(=O)[C@]12C[C@H](CC(=O)NCCCN3CCCC3=O)C(=O)N(Cc3cccc4ccccc34)C1=C[C@H](C1CCCC1)O[C@@H]2C	none
C[C@H]1CCCN1c1cccc2c1S(=O)(=O)N1CC[C@H](C1)O2	none
Clc1cc(Cl)cc(CNC2CCC23CCC(c2ccccc2)CC3)c1 (stereo not drawn)	none
CCCCOc1ccc(C(=O)NC2CCCCN(Cc3ccc(Cl)cc3)C2=O)cc1 (stereo not drawn)	none
COC(=O)[C@]12C[C@H](CC(=O)NCC3CCCCC3)C(=O)N(Cc3ccc(Cl)cc3Cl)C1=C[C@H](C(C)(C)C)O[C@@H]2C	none
O=C(NNC(=O)c1cccc(Br)c1)Nc1ccc(Cl)cc1	none
O=S1(=O)c2c(cccc2N2CCC[C@@H]2CO)O[C@H]2CCN1C2	none
O=C(CCn1c(=O)oc2ccccc21)Nc1ccc(N2CCOCC2)cc1	none
CN(C)[C@@H]1CCN(c2ccc3c(c2)OCCCN(C2CC2)S3(=O)=O)C1	none
COc1ccc(OC)c(CN2C(=O)CSCC2(C)c2nnnn2C2CCCC2)c1 (stereo not drawn)	none
O=C(NC(=O)c1ccccc1Cl)Nc1ccc(-c2cnco2)cc1	none
O=C(Nc1ccc(-c2cnco2)cc1)c1ccccc1	TTR transcr act 14 | TTR inh HuH7 inactive | TTR up confirm inactive
COC(=O)c1ccc2nc(-c3ccc(F)cc3)c(Cc3ccccc3)n2c1	none
CCCCc1ccc(NC(=S)N2CCN(C)CC2)cc1	none
COc1ccc2c3c([nH]c2c1)C1=NCC[C@]12c1ccccc1N=CN2CC3	none
Cc1ccc(CCNC(=O)C2CCC(CNc3c(N4CCCC4)c(=O)c3=O)CC2)cc1 (stereo not drawn)	none
O=c1nc(SCc2ccc(Cl)cc2)nc(-c2ccccc2)[nH]1	none
COC(=O)[C@]12C[C@H](CC(=O)NCCCCc3ccccc3)C(=O)N(Cc3ccc(Cl)cc3Cl)C1=C[C@H](C1CCCC1)O[C@@H]2C	none
Cc1ccc(OCc2cc(C(=O)N3CCCC3)no2)cn1	none
Cc1ccc(CN2CC=CS2(=O)=O)cc1	none
C=CCN1C(=O)[C@H](CC(=O)NCc2ccc(C)o2)[C@@]2(C(=O)OCC)CCCC=C12	none
CCC[C@H]1[C@@H](OC(=O)NCc2cccc(C(F)(F)F)c2)CC[C@@]23CCCN2C(=O)CCC[C@@H]13	none
C[C@H]1[C@@H](OC(=O)Nc2ccccc2F)CC[C@@]23CCCN2C(=O)CCC[C@@H]13	none
C=CCN1C/C(=C/c2ccccc2)N2C(=O)CC(c3ccccc3)N=C12 (stereo not drawn)	TTR transcr act 10.7 | TTR inh HuH7 inactive | TTR up confirm inactive
COC(=O)[C@@H]1[C@H](O[Si](C)(C)C(C)(C)C)[C@H]2O[C@H]2C[C@H]1S(=O)(=O)c1ccccc1	none
O=C1SCCC1NC(=O)C(c1ccccc1)c1ccccc1 (stereo not drawn)	TTR transcr act 18.1 | TTR inh HuH7 inactive | TTR up confirm inactive
CCC(C)CCN1C(N(C)C)=NC[C@@H]1Cc1ccccc1 (stereo partly drawn)	none
COCCCNC(=O)c1ccc(Cn2c(=O)c3ccccc3n(Cc3ccc([N+](=O)[O-])cc3)c2=O)cc1	none
CCOC(=O)c1ccc(NC(=S)N2CCN(C)CC2)cc1	none
O=C(OCc1cn(Cc2cccc(F)c2)nn1)N1CCOCC1	none
CCN(C(=O)CSc1nnc(C)n1Cc1ccccc1)C1CCS(=O)(=O)C1 (stereo not drawn)	TTR transcr act 10 | TTR inh HuH7 inactive | TTR up confirm inactive
CC1CCc2nc3ccccc3c(C(=O)OCC(=O)N(C)C3CCS(=O)(=O)C3)c2C1 (stereo not drawn)	none
CCOC(=O)CCCCC(=O)NC(CO)C(=O)NC (stereo not drawn)	TTR transcr act 9.9 | TTR inh HuH7 inactive | TTR up confirm inactive
Cc1cc([N+](=O)[O-])nn1CCCC(=O)Nc1cc(Cl)ccc1Cl	TTR transcr act 14.4 | TTR inh HuH7 inactive | TTR up confirm inactive
